Compound activity: PubChem BioAssay, National Center for Advancing Translational Sciences (NCATS)
AMA1 RON2 block: qHTS for Inhibitors of AMA1-RON; Towards Development of Antimalarial Drug Lead: Primary Screen. Plasmodium falciparum AMA1 (3D7) - RON2 peptide interaction. AlphaScreen AMA1-biotinylated RON2 peptide binding. Potency, µM (top dose mostly 58.2 µM), for inactives: at the top dose activity change, negative = inhibition, actives largely listed as inhibitors. 360,000 compounds, 0.2% hits. AID 720542, 2013;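 note: 0% = vehicle wells and -100% = peptide control; nearly all actives have a fitted effect of over 45% in size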
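AMA1 (3D7) with his tag at 25 nM final met compounds first, then biotinylated RON2 peptide at 25 nM; detection used donor plus acceptor beads, 10 µg/mL apiece, read by AlphaScreen after 30 min at room temperature.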
Sm TGR inh: qHTS Assay for the Inhibitors of Schistosoma Mansoni Peroxiredoxins. Schistosoma mansoni thioredoxin glutathione reductase (TGR), Q962Y6. purified TGR, DTNB reduction, TNB absorbance 405 nm. Potency, µM (doses to about 114 µM), inactives show top-dose activity change, negative = inhibition, usual class: inhibitors. 360,000 compounds, 3% hits. AID 485364, 2010; note: % is set by controls: 0 for no effect and ±100 for the full control effect; nearly all actives have a fitted effect of over 60% in size
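First, TGR (20 nM dispensed) and NADPH were mixed with compound. Second, a 15 min room-temperature incubation followed. Third, further NADPH and then DTNB were added to start the reaction. Finally, TNB absorbance was monitored kinetically.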
Pf growth 96h: Primary qHTS for delayed death inhibitors of the malarial parasite plastid, 96 hour incubation; P. falciparum luciferase reporter growth, 96 h; Potency, µM (top dose mostly 28.7 µM), for inactives: top-dose activity change, negative = inhibition, usual class: inhibitors; 320,000 compounds, 6.9% hits; note: % is set by controls: 0 for no effect and ±100 for the full control effect
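P. falciparum expressing integrated firefly luciferase grown in erythrocytes (2% hematocrit, 0.05% parasitemia final) with compounds for 96 hours at 37 C, 5% CO2. Growth inhibition read as loss of luminescence after adding luciferase detection reagent.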
Pf growth 48h: Primary qHTS for delayed death inhibitors of the malarial parasite plastid, 48 hour incubation; P. falciparum luciferase growth in erythrocytes, 48 h; Potency, µM (series often up to 28.7 µM), for inactives: at the top dose activity change, negative = inhibition, most hits filed as inhibitors; 310,000 compounds, 5.9% hits; AID 504832, 2011; note: % is set by controls: 0 for no effect and ±100 for the full control effect
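A one-generation exposure of luciferase-tagged malaria parasites in RPMI 1640/Albumax erythrocyte culture, 37 C and 5% CO2. Inhibition is inferred from decreased luminescence after adding detection reagent.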
NS1 inh: qHTS Assay for Inhibitors of Influenza NS1 Protein Function; 270,000 compounds, 0.4% hits; Potency, µM (top dose mostly 46.1 µM), for inactives: at the top dose activity, positive = more growth; AID 2326, 2010; calls by dose curve; note: actives are rising curves; nearly all actives have a fitted effect of over 50% in size
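S. cerevisiae expressing influenza A NS1, grown in glucose, washed, then diluted 1:100 into pH 6.0 -URA galactose medium with 23 nl compound. Growth recovery read as OD600; NS1-free strain serves as control.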
An asterisk follows results filed as active; ? = inconclusive; . = no result given; [ ] = another dose, or the depositor's remark. A selection: hits, their analogues and other compounds. The true share with any hit is near 11%. Unless noted, calls come from the whole dose curve; as a rule, active = well fitted curve in the direction sought with a large enough effect; inconclusive = small, poorly fitted or top-dose-only effect, or another doubt; inactive = no such curve, though single readings can be large; an effect the other way counts as inactive or inconclusive. Potency is the fitted concentration of half-maximal effect.

SMILES	AMA1 RON2 block	Sm TGR inh	Pf growth 96h	Pf growth 48h	NS1 inh
Cc1ccc(-n2c(=O)c3c(C)c(C)sc3n(Cc3ccc(F)cc3Cl)c2=O)cc1C	.	8.9%	.	.	.
Cc1ccc(N(Cc2cc(=O)[nH]c3ccccc23)C(=O)C(C)C)c(C)c1	0.0%	14.9%	-18.7%	?	10.7%
c1cnc2nc(-c3ccc4c(c3)OCO4)cn2c1	4.0%	13.4%	45.7%	127.8%	-3.9%
CC1(C(=O)NS(=O)(=O)c2ccc(C#N)cc2)CCN1C(=O)CCC1CCCC1 (stereo unspecified)	-3.0%	.	.	.	.
Clc1ccc(N2O[C@H]3C=C[C@@H]2C3)nc1	65.1%	.	.	.	.
COC(=O)c1cc(-c2ccc(S(=O)(=O)N3CCCC3)cc2)c(C(F)(F)F)s1	-4.1%	-5.2%	?	?	5.6%
CCOC(=O)C1CCN(C(c2ccccc2OC)c2c(O)cc(C)n(CCOC)c2=O)CC1 (stereo unspecified)	.	7.08µM*	.	.	.
CN1c2ccc(Cl)cc2-c2nc(SCC(=O)NCc3ccc(F)cc3)ncc2S1(=O)=O	.	10.6%	.	.	.
CCOC(=O)C[C@@H]1OC[C@H](C)N1S(=O)(=O)c1ccc(C)cc1	4.6%	.	.	.	.
Cc1ccc2cccc(Oc3ncnc4scc(-c5ccccc5)c34)c2n1	0.9%[2.32 µM]	7.0%	?	10.4µM*	3.9%
COc1cnc(-c2ccccn2)nc1Sc1ccc(Cl)cc1	42.5%	6.7%	1.65µM*	2.33µM*	6.0%
Cc1cc(Br)ccc1OCCCCN1CCCCC1	-7.4%	-7.5%[57.1 µM]	116.3%	?	-3.4%
CCN1CCN(c2nc(-c3cccnc3)nc3ccccc23)CC1	-7.3%	-13.1%	.	?	-20.3%
COc1ccc(CCNC(=O)CCCc2nnc3n(C)c(=O)c4sccc4n23)cc1OC	-4.7%	0.0%	?	-5.3%	-0.9%
CCN(CC)c1ccc(/C=C(/C#N)C(=O)NCc2ccccc2)o1	-12.3%	35.5µM*	?	56.6%	22.6%
CCCSc1ncc(Cl)c(C(=O)N(Cc2ccc(Cl)cc2)Cc2ccco2)n1	.	-18.9%	.	.	.
COC(=O)CCC(=O)OC1(C)C(=O)C2=CN(CCN3CCOCC3)C(c3ccc(OC)cc3)=CC2=C(Br)C1=O (stereo unspecified)	.	?	?	?	-3.7%
CCCCCC(=O)O/N=C(\C)c1ccn(S(=O)(=O)c2ccccc2)c1	3.1%	-5.9%	22.8%	.	-53.4%
COc1cc(-c2nc3c[n+](CC(=O)c4ccccc4)ccc3n2C)cc(OC)c1OC	10.0%[2.32 µM]	-5.1%	-12.6%	7.38µM*	7.4%
CCCN1CCc2c(sc(NC(=O)c3ccc(S(=O)(=O)N4CCCC4)cc3)c2C(N)=O)C1	0.0%	-17.7%	?	9.28µM*	6.3%
CCn1c(=O)c([N+](=O)[O-])c(N2CCOCC2)c2ccccc21	9.8%	2.9%	10.4µM*	8.4%	18.0%
Cc1ncc(CO)c2c1Oc1nc(-c3ccc(Cl)cc3)nc(SCC(=O)N3CCCCC3)c1C2	.	39.8µM*	.	.	.
COc1ccc(S(=O)(=O)N(C)c2ccc(C(=O)N3CCN(c4ccccc4)CC3)cc2)cc1OC	-19.0%	1.1%	?	14.7µM*	-38.8%
CC(=O)c1cnn(-c2c(Cl)cc(Cl)cc2Cl)c1C	-2.5%	21.4%	?	-23.3%	1.6%
CN1CCN(CC(=O)Nc2c(C(=O)C3CC3)oc3ccccc23)CC1	11.9%	11.8%	29.7%	-6.2%	-1.3%
SMILES	AMA1 RON2 block	Sm TGR inh	Pf growth 96h	Pf growth 48h	NS1 inh
O=C(Nc1ccc(N2CCN(C(=O)c3ccc(Cl)cc3)CC2)cc1)c1cc2ccccc2o1	-5.5%	-18.1%	5.86µM*	.	1.7%
CCOc1ccc(OCCCC(=O)N2CCN(S(=O)(=O)c3ccccc3C#N)CC2)cc1	-12.0%	.	.	.	.
O=C1c2c([N+](=O)[O-])cc([N+](=O)[O-])cc2S(=O)N1Cc1ccccc1 (stereo unspecified)	-12.1%	39.8µM*	?	0.0%	.
Cc1cccc(OCc2nnc(SCC(=O)N(c3ccccc3)C3CCS(=O)(=O)C3)o2)c1 (stereo unspecified)	3.9%	-0.6%	?	?	.
COCC(C)NCc1ccccc1C (stereo unspecified)	4.9%	-13.6%	11.7µM*	10.1%	-3.5%
Cc1ccccc1N(C(=O)c1cccs1)c1nc2ccccc2s1	-28.8%	-1.9%	?	.	-2.3%
O=C1C(Cl)=C(N2CCCCCC2)C(=O)N1c1ccccc1Cl	10.5%	3.0%	10.2%	8.8%	-3.0%
Cc1ccc2cccc(Oc3ncnc4scc(-c5ccc(Cl)cc5)c34)c2n1	-18.6%	0.8%	10.4µM*	?	11.3%
N#Cc1cc([N+](=O)[O-])ccc1NC(=O)CSc1n[nH]c(=O)n1C1CC1	-3.4%	7.2%	-14.9%	3.4%	.
CC(C)Cn1nc(NS(=O)(=O)c2ccccc2)c2cc3ccccc3nc21	-3.4%	-3.1%	?	26.4%	-1.8%
CC(C)(C)C(=O)c1sc2nc(-c3cccs3)cc(C(F)(F)F)c2c1N	22.8%	-8.9%	19.0%	0.0%	4.6%
O=C(c1cnc(N2CCCCC2)c2ccccc12)N1CCN(c2ccccc2F)CC1	.	0.4%	.	.	.
C=CC[n+]1c(-c2ccc(OC)c(OC)c2)csc1NNC(=O)Nc1ccccc1	-4.7%	-1.8%	9.28µM*	7.38µM*	1.7%
Cn1c(CNC(=O)CNS(=O)(=O)c2ccc(Br)cc2)cc(=O)n(C)c1=O	-3.5%	-10.8%	-2.4%	-3.5%	13.5%
COc1ccc(C2=CC3=C(Br)C(=O)C(C)(OC(=O)c4ccc(Cl)nc4)C(=O)C3=CO2)cc1 (stereo unspecified)	3.1%	10µM*	46.8%	-13.8%	-4.6%
COc1cc(CN=C(C)c2c(O)n(C3CCCCC3)c(=O)[nH]c2=O)cc(OC)c1	-6.0%	17.5%	0.0%	?	8.3%
O=C(CC1SC(N2CCCC2)=NC1=O)Nc1ccc(C(=O)Nc2ncccc2O)cc1 (stereo unspecified)	39.7%	-0.7%	?	2.62µM*	.
Cc1ccc2ccc(C(Nc3cccc(C(F)(F)F)c3)c3cccnc3)c(O)c2n1 (stereo unspecified)	78.2%	2.24µM*	?	?	5.2%
Cc1ccc(C(=O)N2CCN(c3ccc(N4CCOCC4)nn3)CC2)cc1C	-3.0%	-7.7%	5.22µM*	-15.0%	.
COc1ccc(OC)c(CNC(=O)c2c(C)oc3ncn(C)c(=O)c23)c1	.	3.1%	.	.	.
CCN(CC)CCn1c2c(c(SCC(=O)Nc3cc(C)on3)nc1=O)CCCC2	0.0%	-0.1%	-10.2%	?	.
